Screens (PubChem BioAssay)
This is a sample that favours compounds with a hit; in the whole collection about 2.8% have one here.
IP6K1 inh – inhibitors of human IP6K1 | Q92551 | IP6K1 kinase, ADP-Glo luminescence, 2 h; active compounds read low | activity change, % (series mostly up to about 58 µM) | 0.81% of 140,000 active; in the data active = activity change below about -25%; also: % is scaled to controls: 0 for no effect and ±100 for the full control effect
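ADP-Glo luminescence measures ADP made by human IP6K1 during a 2 h RT reaction with ATP/IP6 (mix at 1.3 mM/130 uM); top library doses 57.5 and 19.1 uM final.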
SNCA viab count – counter-screen for SNCA expression inhibitors: cell viability; HEK-293-SNCA-luc viability, GF-AFC fluorescence, 24 h; Potency, µM (titrated, usually from 57.1 µM), for the others: at the top dose activity change, negative = cytotoxicity, hits mostly cytotoxic; 0.12% of 150,000 active; AID 1671193;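 also: potency is read from the fitted curve at half-maximal effect; 0% = DMSO-treated cells and -100% = medium-only wells without cells; nearly all actives have a fitted effect of over 30% in size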
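HEK-293-SNCA-luc cells (1500/well) plated 24 h, then exposed 24 h to a dilution series; GF-AFC added 30 min at 37C, fluorescence 405/540 nm; normalised to medium-only and DMSO wells, Hill fit.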
KDM5B inh – KDM5B demethylase inhibition | Q9UGL1 | KDM5B demethylase, FDH-coupled NADH fluorescence (FDH is formaldehyde dehydrogenase) | Potency, µM (highest dose often 57.7 µM), most hits filed as inhibitors | 2.6% of 220,000 active | AID 1347165; also: potency is read from the fitted curve at half-maximal effect; 0% is about no effect; nearly all actives have a fitted effect of over 70% in size
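Measured: NADH fluorescence change, 30 min, RT. System: KDM5BΔAP 200 nM final, H3K4me3 peptide, α-KG, Fe(II), ascorbate, NAD⁺ plus FDH, pH 7.5 HEPES. Compounds: titrated, 10 min pre-incubation with enzyme.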
SNCA expr inhib – SNCA gene expression inhibition; AID 1671194; 0.17% of 140,000 active; Potency, µM (top dose mostly 57.2 µM), without a hit: at the highest dose activity change, negative = inhibition, usual class: inhibitors; HEK-293 SNCA-luciferase knock-in, luminescence, 24 h;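 also: potency is read from the fitted curve at half-maximal effect; plate controls were DMSO cells for no effect and cell-free wells for full effect; nearly all actives have a fitted effect of over 45% in size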
* marks the source's active call; other numbers are inactive results; i = inactive; ? = inconclusive; / = no result given; [ ] = another dose, or the depositor's remark. Unless noted, calls follow the shape of the dose curve; as a rule, active = well fitted curve in the direction sought with a large enough effect; inconclusive = small, poorly fitted or top-dose-only effect, or another doubt; inactive = no such curve, though single readings can be large; an effect the other way counts as inactive or inconclusive.

SMILES	IP6K1 inh	SNCA viab count	KDM5B inh	SNCA expr inhib
CN(c1cc(=O)c2ccnc(N3CCOCC3)c2o1)C1CCOCC1	-17	-6%[87.6 µM]	?	-1%[87.6 µM]
c1ccc(-c2noc(-c3ccc(OC4CNC4)cc3)n2)cc1	8	-1%	i	10µM*
Cc1cc(C(=O)NCCCOC(C)C)c2c(C3CCCN3)noc2n1 (stereo not drawn)	0	-3%	50µM*	-6%
CSC1=N/C(=C\c2ccc3ccccc3c2)C(=O)S1	/	/	i	/
CC1=C[C@@H](CN2CCN(c3ncccn3)CC2)[C@H](C(C)C)C[C@H]1Cc1nnc(-c2ccccc2F)o1	7	?	?	?
Cc1ccc(S(=O)(=O)N2CCN(CCNC(=O)c3ccc(C(F)(F)F)cc3)CC2)cc1	/	/	i	/
C[C@@H](O)[C@H](N)C(=O)NCc1nc(-c2cccc(F)c2)c(-c2ccccn2)[nH]1	-1	-19%	?	3%
COC(=O)c1cccc(CN2C(=O)SC(Nc3ccc(Cl)cc3)C2=O)c1 (stereo not drawn)	-13	-4%	?	10%
O=C(c1ccc(F)cc1)N1C[C@@H]2C[C@H](C1)c1ccc(NS(=O)(=O)c3cccc(F)c3)c(=O)n1C2	1	-7%	?	12%
O=C1NC2(CCCN([S+](=O)([O-])c3ccsc3)C2)COc2ccccc21 (stereo not drawn)	17	-16%	32µM*	-12%
COCCN[C@@H]1C[C@@H]2c3[nH]c4ccccc4c3C[C@@H](C(=O)OC)N2[C@H](c2ccc(C(C)C)cc2)C1	-12	2%	?	-3%
CC1(C)C2CCC1(C)C(OC(=O)C[N+]1(C)CCOCC1)C2 (stereo not drawn)	/	/	i	/
CNc1nc2c(c(C(=O)N3CCCC3)n1)CN(C(=O)Cn1nccc1C)CC2	-2	-3%	22µM*	5%
Cn1ncc2c(C(=O)NCc3ccc(F)cc3)cc(-c3ccc([S+](C)(=O)[O-])cc3)nc21	6	-13%	50µM*	?
O=C(NC[C@H]1O[C@@H](CC(=O)N2CCN(c3ccccn3)CC2)[C@H](O)[C@@H]1O)Nc1cccc(F)c1	-4	-2%	?	?
C[N+]12CC[N+](C)(CC1)CC2	/	/	i	/
CCCCN(C)C(=O)CSc1nc2ccccc2nc1Cc1ccc(C)cc1	26	?	i	14µM*
CC(C)COC(=O)c1ccc(NC(=O)C2=C(c3ccccc3)S(=O)(=O)CCO2)cc1	/	/	i	/
O=C(c1ccc(Cl)s1)N1CCN(c2ncccn2)CC1	/	/	i	/
O=C1COc2ccc(Nc3ccc(Cl)cc3)nc2CN1Cc1nc2ccccc2s1	-3	32µM*	35µM*	?
O=C(NCc1ccc(Cl)cc1)c1ccc2cncn2c1	4	3%[87.6 µM]	?	17%[87.6 µM]
CCOc1ccc(NC(=O)CSc2nc(-c3ccc(OC)cc3)nc3c2Cc2c(CO)cnc(C)c2O3)cc1	14	14%	i	11%
CC(C)N1CCC(NC(=O)CC23CC4CC(CC(C4)C2)C3)CC1	/	/	i	/
Cc1nn(CC(=O)NCCCN2CCCCC2)c(=O)c2nc(-c3ccccc3)sc12	3	-3%	32µM*	10%
CN(C)c1ccc(-c2nnnn2[C@H]2CO[C@H]3[C@@H]2OC[C@H]3OCc2ccccc2)cc1	-1	3%[87.6 µM]	32µM*	4%[87.6 µM]
SMILES	IP6K1 inh	SNCA viab count	KDM5B inh	SNCA expr inhib
CN(CCc1ccccc1)CCN1CC2(CCN(c3ncccc3C#N)CC2)OC1=O	-12	-4%	32µM*	-5%
CCCOc1nccnc1NC1CCN(C(=O)NCC)CC1	3	-9%	28µM*	?
Cc1ccc(C(=O)N2CCN(c3cc(-c4ccccc4)[nH]n3)CC2)cc1F	3	-7%	i	18%
COCCCNS(=O)(=O)c1cccc2cc(C)cnc12	/	/	i	/
c1cnc2nc(-c3ccncc3)[nH]c2c1	0	-26%[87.6 µM]	32µM*	-12%[87.6 µM]
COc1ncccc1-c1cnc2[nH]cc(CC(=O)NC3CC3)c2c1	-16	-15%[87.6 µM]	?	42%[87.6 µM]
O=C(Nc1cccn2nc(C3CCC3)nc12)c1ccc(F)cc1	13	8%	i	-1%
O=C(O)Cn1ccc2cc(OCCc3cccc(-c4ccc(Cl)cc4)c3)cnc21	-8	7%[87.6 µM]	35µM*	?
COc1ccc(CC(=O)NCc2nnc3ccccn23)cc1OC	/	/	i	/
COc1cccc(Nc2cc3c(cn2)NCCN(Cc2ccccc2)C3)c1	-22	-10%[87.6 µM]	40µM*	-4%[87.6 µM]
CN(Cc1cccnc1)c1ccc2ncc(Nc3cccc(N[S+](C)(=O)[O-])c3)n2n1	6	8%[87.6 µM]	18µM*	11%[87.6 µM]
Cc1cccc(C(=O)N2CCC(c3nc(C4CCOCC4)no3)C2)c1 (stereo not drawn)	9	-6%	?	10%
COc1ncccc1-c1cnc2[nH]cc(CC(=O)Nc3nc(C)cs3)c2c1	-17	-28%[87.6 µM]	i	13%[87.6 µM]
O=C(c1cccc(O)c1)N1CC(COc2ccccc2)C2(C1)CN(C(=O)c1cn[nH]c1)C2 (stereo not drawn)	5	1%[87.6 µM]	i	-11%[87.6 µM]
COc1ccc(C=CC(=O)Nc2ccccc2C(=O)O)cc1OC	/	-6%	/	1.5µM*
CC(NC(=O)c1ccco1)c1ccccc1OC(F)F (stereo not drawn)	/	/	i	/
N#Cc1c(N)n[nH]c1CCCNC(=O)c1cn(Cc2ccccc2)nc1-c1ccccc1	/	/	i	/
O=C(NCc1ccc2c(c1)OCO2)c1nc(-c2ccc(Cl)cc2)c2cnccn12	0	23%	28µM*	156%
COc1cccc(C(=O)Nc2ccc(N3CCN(C(=O)c4ccccc4C)CC3)cc2)c1	/	/	i	/
COc1cccc(C(O)c2nc(C(=O)N3CCN(c4ccccn4)CC3)c(C)o2)c1 (stereo not drawn)	-11	1%[87.6 µM]	25µM*	10%[87.6 µM]
O=C(NC1CC1)c1cc(C2CC2)nc2onc(C3CCNCC3)c12	10	1%	?	15%
COc1ccc(OC)c(CN2CCCn3nc(C)c(-c4cccnc4N4CCOCC4)c32)c1	10	-6%	13µM*	51%
O=C(COc1ccccc1)Nc1nc2n(n1)C(c1ccc(Cl)cc1)CC(=O)N2 (stereo not drawn)	/	/	i	/
COC(=O)c1cccnc1-n1c(=O)c2cccnc2n(CC(=O)Nc2c(C)cc(C)cc2C)c1=O	18	-7%	i	12%
Cc1noc(-c2cccn3c(CNC(=O)c4ccccc4C)nnc23)n1	4	7%	28µM*	2%
Cc1ccc(-n2nc(C)c([C@@H]3C=C[C@@H](NCc4ccc(N(C)C)cc4)C3)c2C)cc1Cl	14	?	40µM*	?
O=C(c1ccc(Cl)s1)N1CCCC2(C1)Nc1cccnc1NC2=NC1CCCC1 (stereo not drawn)	0	-22%	28µM*	-17%
Cc1noc2c(-c3cccnc3NCc3cnccn3)cc(-c3ccccc3)nc12	10	10%[87.6 µM]	32µM*	-15%[87.6 µM]
CN(C)C(CNC(=O)c1cc(=O)c2cc(Cl)ccc2o1)c1cccs1 (stereo not drawn)	/	/	i	/
Cc1ccc(-c2cc(C(=O)NCc3cnn(C)c3)c3cc(Br)ccc3n2)cc1	-17	12%	i	6%
